Some targets named below: TXLNG; TUSC2; TULP4; UBXN2A; UBE2F; UBA3; UBTD2; UNC5D; UST; VAMP8; VWA3A; WBSCR16; WDFY1.
Assay in all cases: pooled miR-30 sensor sort-seq; sequence = guide strand
Common to all, as to conditions: shRNA
Also: reference of the scale not given here.

TTTAGTTGTACTTCCTGCTGTT yielded a sensor-assay potency score (higher = more potent) with TXLNG of 0.906.

In the case of TCCTCATCATAGAACATAGAGC, the sensor-assay potency score (higher = more potent) with TUSC2 is -1.99.

For TTTCTGACTCTTCACTTTCTTC, the sensor-assay potency score (higher = more potent) with TULP4 was -1.27.

Take TTCTCTGTTATAAAGTCACTGC: the sensor-assay potency score (higher = more potent) with TXLNG is -0.298.

For the sequence TTCCTTACGTTTGAACACCTTA, the sensor-assay potency score (higher = more potent) with TXLNG is -0.525.

TTAAACTATTCAAAACTGCTAA: the sensor-assay potency score (higher = more potent) in the test with TXLNG was -0.454.

TATATTTACATCTACCTGTTTC registered a sensor-assay potency score (higher = more potent) with UBXN2A of -0.892.

For the sequence TTCAAGTTCTGCAACCTCTTTA, in the test with UBE2F, the sensor-assay potency score (higher = more potent) was 0.721.

Turning to TAGTCATCCACTTTATTCCGGA, the sensor-assay potency score (higher = more potent) in the test with UBE2F is -0.0909.

As for TTCTTGTCCATCAACAAGCCCC, the sensor-assay potency score (higher = more potent) with UBA3 is -0.667.

TTTATTCCGGAAGTCCTCCTTG: in the test with UBE2F, the sensor-assay potency score (higher = more potent) was -0.121.

In the test with UBE2F, TTCTCCATCTACAATGAGCAGT returned a sensor-assay potency score (higher = more potent) of -0.914.

On to TTTAACAAGCAATTTGTCTCTC, for which the sensor-assay potency score (higher = more potent) in the test with UBE2F worked out at 0.519.

TTCTTTATCAAAAATTCCCTGT came in with a sensor-assay potency score (higher = more potent) in the test with UBXN2A of -0.0297.

TGTGCTGCGAACCACAAGCTTG showed a sensor-assay potency score (higher = more potent) with UBTD2 of -1.41.

On to TTAAAATCTTGAATCTTGTTGA, for which, in the test with UBA3, the sensor-assay potency score (higher = more potent) came to 0.888.

For TTCATAGGGAATTTAGAGCAGT, the sensor-assay potency score (higher = more potent) with UBTD2 is -0.206.

For TATGTTTGCACCATCAATGATT, in the test with UBTD2, the sensor-assay potency score (higher = more potent) was -0.561.

For ACAAACTGTAACACAGTCCATG, the sensor-assay potency score (higher = more potent) with UBE2F is -1.41.

TACAACATAGTCCTTTGGGATC gave a sensor-assay potency score (higher = more potent) with UBTD2 of -1.63.

TTGTACTTATCTAAACATCTTC showed a sensor-assay potency score (higher = more potent) with UBXN2A of -0.32.

On to TTTGTCTCTCACAGAAACCCTC, for which the sensor-assay potency score (higher = more potent) in the test with UBE2F was -0.658.

With TTGATTGTTGATTATTACCAAG, in the test with UBXN2A, the sensor-assay potency score (higher = more potent) was -1.29.

TCTTGCTGCGTAGTTGTCCATC returned a sensor-assay potency score (higher = more potent) in the test with UBTD2 of -1.04.

As for TTTGAGACCATCGTCACGCTTC, the sensor-assay potency score (higher = more potent) in the test with UBE2F came out at 0.155.

With TGGAATACTGTGTCTGTGCTGC, in the test with UBTD2, the sensor-assay potency score (higher = more potent) was -0.0459.

Take TAACTTCTGAAATCGTCGTTGA: the sensor-assay potency score (higher = more potent) with UBXN2A was found to be 0.784.

In the test with UBTD2, AAAACCACCGCTGACTACCTGG displayed a sensor-assay potency score (higher = more potent) of -0.559.

On to TTAATATATCTTGATAACTGGT, for which the sensor-assay potency score (higher = more potent) with UBXN2A was -0.45.

For TATGTCGCTCTTTTCCTCTATC, in the test with UBTD2, the sensor-assay potency score (higher = more potent) was -0.749.

In turn, TACACTGGAAGCTGATATCTGT gave a sensor-assay potency score (higher = more potent) with UBTD2 of 0.00464.

In turn, TACATCTACCTGTTTCTTCTGT returned a sensor-assay potency score (higher = more potent) in the test with UBXN2A of 0.409.

Turning to TTAACAAGCAATTTGTCTCTCA, in the test with UBE2F, the sensor-assay potency score (higher = more potent) is -0.236.

As to TAGATAATCCAAAACCTCCTGT, the sensor-assay potency score (higher = more potent) with UBA3 was found to be 0.333.

As for TTCTGCAGCTTCAATATTCAGT, the sensor-assay potency score (higher = more potent) in the test with UBE2F is -0.23.

With TAACCTGTACAACATAGTCCTT, the sensor-assay potency score (higher = more potent) in the test with UBTD2 was -0.877.

TCGAACTTCATTTTGTCAGTGA came in with a sensor-assay potency score (higher = more potent) with UBTD2 of 0.607.

As for ATCTACATCATTAAACACCAAG, in the test with UBA3, the sensor-assay potency score (higher = more potent) is -1.38.

In the test with UBE2F, TAGCTGAAAACAATGAAGCTTG came in with a sensor-assay potency score (higher = more potent) of -0.377.

Turning to TTACATACTCAATACAGTGTTC, the sensor-assay potency score (higher = more potent) in the test with UBA3 is -0.397.

Take TTAAATTTCTGGACAATCCTTT: in the test with UBXN2A, the sensor-assay potency score (higher = more potent) is 0.433.

The sequence ATAACTTCTGAAATCGTCGTTG came in with a sensor-assay potency score (higher = more potent) with UBXN2A of 0.446.

AACCTGTACAACATAGTCCTTT displayed a sensor-assay potency score (higher = more potent) with UBTD2 of 0.105.

In the test with UBE2F, AACTGTAACACAGTCCATGGGC gave a sensor-assay potency score (higher = more potent) of -0.0499.

The sequence TTGCAGAGAAGCACTATTGGTT registered a sensor-assay potency score (higher = more potent) with UBA3 of -0.184.

TTGAATAGTACAGTCTGTGGGG displayed a sensor-assay potency score (higher = more potent) with UBA3 of 0.37.

Consider TAATATATCTTGATAACTGGTA, for which, in the test with UBXN2A, the sensor-assay potency score (higher = more potent) was found to be 0.173.

Sequence TTTTATATTTACATCTACCTGT registered a sensor-assay potency score (higher = more potent) with UBXN2A of 0.256.

Turning to TACATTTCTATAGAAATCCTAT, the sensor-assay potency score (higher = more potent) with UNC5D was -0.569.

As to TTAGTCTACCAGGACATCTTGT, the sensor-assay potency score (higher = more potent) in the test with UNC5D was -0.288.

The sequence TACCCTGTTGTACACCACCTGG gave a sensor-assay potency score (higher = more potent) in the test with UST of -1.05.

In the case of TATATTTTTAATCAGTTCCATT, the sensor-assay potency score (higher = more potent) with UST is -1.14.

For ATCATCTTCACGTTCTTCCACC, the sensor-assay potency score (higher = more potent) with VAMP8 is -0.825.

With TAGTGCTCCATCTTTGGGCTGT, the sensor-assay potency score (higher = more potent) with VWA3A is 0.398.

In turn, ATAGACTTCTCCTTTATCCGTC displayed a sensor-assay potency score (higher = more potent) with WBSCR16 of 0.592.

In the test with WDFY1, TTCATCTTTGATGGAGTCGTAA returned a sensor-assay potency score (higher = more potent) of -0.712.

For TTCCACACTGCAATTCCGCCGT, the sensor-assay potency score (higher = more potent) with WDFY1 is -0.441.

In the test with VWA3A, TACATCCGCATAGCTCTGCTGA registered a sensor-assay potency score (higher = more potent) of -0.863.

Sequence TTTCACATCTCTTTTCTCCCTG returned a sensor-assay potency score (higher = more potent) with VWA3A of 0.76.

On to TTCACATCTCTTTTCTCCCTGA, for which the sensor-assay potency score (higher = more potent) in the test with VWA3A was found to be 0.334.

These data come from the OligoGym collection.
